{
  "source": "PubChem BioAssay (NCI)",
  "note": "This is part of a sample that, as a whole, favours compounds with a hit. Of some 83,000 tested, about 20% had one in any assay.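 Method: cells in 96-well plates; compound added at one concentration; 48 h incubation; percent growth measured; values under 10 scored active.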 Active and inactive are the calls of the source.",
  "data": [
    {"test_system": "A549/ATCC NSCLC", "experiment": "NCI-60 one-dose screen, 48 h (100 = growth as untreated, 0 = no growth, -100 = all killed)", "settings": "10 µM unless noted", "experimental": "Growth inhibition of the A549/ATCC human Non-Small Cell Lung tumor cell line is measured as a screen for anti-cancer activity. Cells are grown in 96 well plates and exposed to the test compound for 48 hours. Compounds are tested at a single concentration, which is 10^-5 M for most compounds. The reported endpoint is percent growth (GI% or GIPRCNT), where numbers from 0 - 100% represent growth inhibition, and numbers from -100% - 0 represent cell death. For example, a value of 40 represents 60% growth inhibition. A value of 0 means no net growth occurred over the course of the experiment. A value of -40 indicates 40% of cells at the beginning of the experiment died by the end of the experiment. A value of -100 means all cells are dead at the end of the experiment.\nNCI-60 Human Tumor Cell Lines Screen was performed using the standard one-dose NCI protocol, which is described in more detail at https://dtp.cancer.gov/discovery_development/nci-60/default.htm.\nCompounds with GIPRCNT values below 10 were considered active. Activity score was based on GIPRCNT using the following formula: […]\nScore is 0 for GIPRCNT values of 100 or above, 50 for GIPRCNT values of 0, and 100 for GIPRCNT values of -100.", "values": [
      {"smiles": "C=CCn1c(SCC(=O)Nc2cccc(C(=O)/C=C/c3ccc(Br)cc3)c2)nc2ccccc2c1=O", "growth": "86.4% (inactive)"},
      {"smiles": "COc1cc(/C=N/n2cnc3oc(-c4ccccc4)cc3c2=N)cc(CN2CCCC2)c1O", "growth": "64.7% (inactive)"},
      {"smiles": "CS(=O)(=O)c1ccc2c(c1)c1c(n2Cc2ccc(Cl)cc2)CCCC1", "growth": "64.5% (inactive)"},
      {"smiles": "COc1ccc(/C=C/C(=O)c2nnn(-c3ccc(Br)cc3)c2C)cc1OC", "growth": "73.6% (inactive)"},
      {"smiles": "O=C(Nc1ccc(-c2nc(-c3cccc(O)c3)c(-c3ccnc(Br)c3)[nH]2)cc1)c1ccccc1", "growth": "25.9% (inactive)"},
      {"smiles": "O=C(CN1C(=O)CSC1=O)Nc1ccc(C(=O)/C=C/c2cc3ccccc3nc2Cl)cc1", "growth": "78.2% (inactive)"},
      {"smiles": "COc1cc(/C=N/n2cnc3oc(-c4ccccc4)cc3c2=N)cc(CN2CCCCC2)c1O", "growth": "-68.8% (active)"},
      {"smiles": "C/C(=C(/c1ccc(O)cc1)c1ccc(OCCN(C)C)cc1)c1ccc(Cl)cc1", "growth": "56.4% (inactive)"},
      {"smiles": "O=C1[C@H]2Cc3c([nH]c4ccccc34)[C@@H](c3ccc(Cl)cc3)N2C(=O)CN1C1CCN(Cc2c(Cl)cccc2Cl)CC1", "growth": "87.6% (inactive)"},
      {"smiles": "Cc1ccc(-c2csc(N/N=C/c3nc4ccccc4n3C3CC3)n2)cc1", "growth": "41.1% (inactive)"},
      {"smiles": "C#C[C@]1(O)CC[C@H]2[C@@H]3CC=C4c5sc(-c6ccccn6)nc5CC[C@]4(C)[C@H]3CC[C@@]21C", "growth": "85.7% (inactive)"},
      {"smiles": "COc1ccc(Cn2cc3c(c2-c2ccccc2)CCCc2cnoc2-3)cc1", "growth": "56.6% (inactive)"},
      {"smiles": "CNC(=O)c1c(NC(=O)c2ccc(F)cc2F)sc2c1CCC(=O)C2", "growth": "13.1% (inactive)"},
      {"smiles": "CCCCOc1ccc(S(=O)(=O)N2CCN(c3nccc(N4CCOCC4)n3)CC2)cc1", "growth": "28.9% (inactive)"},
      {"smiles": "Nc1nc(-c2cccc([N+](=O)[O-])c2)c(N=Nc2cccc(Cl)c2)s1", "growth": "48.7% (inactive)"},
      {"smiles": "CC1(COc2ccc3ncc(C#Cc4cncc(C(=O)Nc5cc(C(C)(C)C)on5)c4)n3n2)COC1", "growth": "47.2% (inactive)"},
      {"smiles": "COCCOc1ccc(-c2csc(NC(C)=O)n2)cc1NS(=O)(=O)c1cccc2c(N(C)C)cccc12", "growth": "98.3% (inactive)"},
      {"smiles": "COC[C@@]1(C)CC[C@]2(C)CC[C@]3(C)C(=CC[C@@H]4[C@@]5(C)CCCNC(C)(C)[C@@H]5CC[C@]43C)C2C1", "note": "(stereo not given in full)", "growth": "55.7% (inactive)"},
      {"smiles": "c1ccc(-c2n(Cc3ccc4ccccc4c3)c3c4ccccc4c4ccccc4c3[n+]2Cc2ccc3ccccc3c2)cc1", "growth": "-69.2% (active)"},
      {"smiles": "O=C(O)CNS(=O)(=O)c1ccc(Oc2ccc(S(=O)(=O)NCC(=O)O)cc2)cc1", "growth": "101% (inactive)"},
      {"smiles": "CCCC(=O)NC(c1cccnc1)c1cc(C(C)=O)c2cccnc2c1O", "note": "(stereo not given)", "growth": "18.9% (inactive)"},
      {"smiles": "COc1ccc(Cn2cc3c(c2-c2ccccc2)CCCc2cnoc2-3)cc1[N+](=O)[O-]", "growth": "66.7% (inactive)"},
      {"smiles": "NC(N)=NS(=O)(=O)c1ccc(N=NC2C(=O)NN(c3ccccc3)C2=O)cc1", "note": "(stereo not given)", "growth": "104% (inactive)"},
      {"smiles": "O=c1[nH]c2cc(Cl)ccc2n1C1CCN(c2ccc3nnc(Cl)n3n2)CC1", "growth": "88.3% (inactive)"},
      {"smiles": "O=C(Nc1cccc(-c2nc(-c3ccc(NC(=O)c4cccs4)cc3Cl)no2)c1)Nc1ccc(NC(=O)C2CC2)c(C(F)(F)F)c1", "growth": "-27.7% (active)"},
      {"smiles": "COc1ccc([C@H]2[C@H](O)C(=O)N2c2cc(OC)c(OC)c(OC)c2)cc1Cl", "growth": "19.1% (inactive)"},
      {"smiles": "COc1ccc(N)cc1C(=O)Nc1cccc(-c2cc(=O)c3c(OC)c(OC)c(OC)cc3o2)c1", "growth": "69.3% (inactive)"},
      {"smiles": "CCOC(=O)c1nn(-c2ccccc2)c(=O)c2c(N)c(C#N)c(-c3cccs3)cc12", "growth": "87.2% (inactive)"},
      {"smiles": "N#Cc1ccc(S(=O)(=O)Nc2ccc(-c3cnc(N)[nH]3)cc2)cc1", "growth": "98.4% (inactive)"},
      {"smiles": "O=C1c2c(O)cc(O)cc2O[C@@H](c2ccc(O)cc2)[C@@H]1c1c(O)cc(O)c2c(=O)cc(-c3ccc(O)c(O)c3)oc12", "growth": "106% (inactive)"},
      {"smiles": "COc1ccc(Cn2cc3c(c2-c2cc(OC)c(OC)c(OC)c2)CCCc2cnoc2-3)cc1N", "growth": "43% (inactive)"},
      {"smiles": "O=[N+]([O-])c1ccc(-c2nnc(SCc3ccc(O)c4ncccc34)n2-c2ccccc2)cc1", "growth": "22.4% (inactive)"},
      {"smiles": "CN1C(=O)N(C)C2Nn3c(s/c(=C\\c4ccccn4)c3=O)=NC21", "note": "(stereo not given)", "growth": "103% (inactive)"},
      {"smiles": "O=c1[nH]c(CCl)nc2c1cnn2-c1ccccc1", "growth": "98.6% (inactive)"},
      {"smiles": "Fc1ccccc1/C=C(/C1=NCCN1)n1cnc2ccccc21", "growth": "107% (inactive)"},
      {"smiles": "CC(C)(C)CC(C)(C)n1nnnc1C(Nc1ccccc1)c1cc2cccc3ccc4cccc1c4c32", "note": "(stereo not given)", "growth": "78.5% (inactive)"},
      {"smiles": "COC(=O)[C@@]1(C)CC[C@]2(C)CC[C@]3(C)C(=CC(=O)[C@@H]4[C@@]5(C)Cc6c(n(CC#CCN7CCN(C)CC7)c7ccccc67)C(C)(C)[C@@H]5CC[C@]43C)[C@@H]2C1", "growth": "69.4% (inactive)"},
      {"smiles": "O=C1c2c(c3c4cccnc4[nH]c3c3ccc4ccccc4c23)C(=O)N1CCN1CCOCC1", "growth": "55.4% (inactive)"},
      {"smiles": "CCOC(=O)C1=C(C)N=C2Sc3ccccc3N2C1c1ccccc1", "note": "(stereo not given)", "growth": "82.9% (inactive)"},
      {"smiles": "CS(=O)(=O)c1ccc2c(c1)c1c(n2S(=O)(=O)c2ccc(Cl)cc2)CCCC1", "growth": "48.7% (inactive)"}
    ]}
  ]
}
